The whole screen tested about 5,500 compounds, of which about 2,000 (36%) were called active. Not shown: some 18% with an inconclusive outcome. No stated cut-off is given here; in the data, active means normalized growth mostly below about 0.91 (no sharp cut-off); inconclusive means no clear call, values can overlap the other calls; inactive means mostly above about 0.92. This is one part of the list.
Test: chemical genetic growth profiling, strain panel (AID 1159580);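 further: tested at 20 µM; growth read once vehicle control cultures reached saturation at 30 °C; 1 = growth at the plate median or of vehicle wells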
Details: growth OD

Measured: normalized growth

CCOP(=S)(OCC)Oc1ccc2c(C)c(Cl)c(=O)oc2c1
inactive: S. cerevisiae deletion strains, locus YJR075W, strain HOC1, stronger effect = lower value 0.945 | S. cerevisiae deletion strains, locus YKL009W, strain mrt4, stronger effect = lower value 0.952 | S. cerevisiae deletion strains, locus YKL068W, stronger effect = lower value 0.985 | S. cerevisiae deletion strains, locus YKL085W, strain MDH1 (second series), stronger effect = lower value 0.982 | S. cerevisiae deletion strains, locus YKL085W, strain MDH1, stronger effect = lower value 0.982 | S. cerevisiae deletion strains, locus YKL160W, strain elf1, stronger effect = lower value 1 | S. cerevisiae deletion strains, locus YKL190W, strain CNB1, stronger effect = lower value 0.983 | S. cerevisiae deletion strains, locus YKR001C, strain vps1, stronger effect = lower value 0.981 | S. cerevisiae deletion strains, locus YKR026C, strain gcn3, stronger effect = lower value 0.944 | S. cerevisiae deletion strains, locus YKR091W, strain srl3, stronger effect = lower value 0.973 | S. cerevisiae deletion strains, locus YLL001W, strain dnm1, stronger effect = lower value 0.988 | S. cerevisiae deletion strains, locus YLL026W, stronger effect = lower value 0.946 | S. cerevisiae deletion strains, locus YLL041C, strain sdh2, stronger effect = lower value 0.956 | S. cerevisiae deletion strains, locus YLR027C, strain aat2, stronger effect = lower value 0.935 | S. cerevisiae deletion strains, locus YLR039C, strain RIC1, stronger effect = lower value 0.94 | S. cerevisiae deletion strains, locus YLR058C, strain SHM2, stronger effect = lower value 0.971 | S. cerevisiae deletion strains, locus YLR102C, strain apc9, stronger effect = lower value 0.985 | S. cerevisiae deletion strains, locus YLR113W, strain HOG1, stronger effect = lower value 0.936 | S. cerevisiae deletion strains, locus YLR221C, strain rsa3, stronger effect = lower value 0.933 | S. cerevisiae deletion strains, locus YLR258W, strain gsy2, stronger effect = lower value 0.969 | S. cerevisiae deletion strains, locus YLR262C, strain YPT6 (second series), stronger effect = lower value 0.976 | S. cerevisiae deletion strains, locus YLR262C, strain YPT6, stronger effect = lower value 0.929 | S. cerevisiae deletion strains, locus YLR268W, strain sec22, stronger effect = lower value 0.965 | S. cerevisiae deletion strains, locus YLR320W, strain mms22, stronger effect = lower value 0.914 | S. cerevisiae deletion strains, locus YLR330W, strain CHS5, stronger effect = lower value 0.979 | S. cerevisiae deletion strains, locus YLR342W, strain FKS1 (second series), stronger effect = lower value 1.01 | S. cerevisiae deletion strains, locus YLR342W, strain FKS1, stronger effect = lower value 0.961 | S. cerevisiae deletion strains, locus YLR357W, strain rsc2, stronger effect = lower value 0.972 | S. cerevisiae deletion strains, locus YLR370C, strain arc18, stronger effect = lower value 0.944 | S. cerevisiae deletion strains, locus YLR371W, strain rom2, stronger effect = lower value 0.993 | S. cerevisiae deletion strains, locus YLR384C, strain iki3, stronger effect = lower value 0.983 | S. cerevisiae deletion strains, locus YLR418C, strain cdc73, stronger effect = lower value 0.956 | S. cerevisiae deletion strains, locus YML016C, strain PPZ1, stronger effect = lower value 0.983 | S. cerevisiae deletion strains, locus YML032C, strain rad52, stronger effect = lower value 0.979 | S. cerevisiae deletion strains, locus YML120C, strain ndi1, stronger effect = lower value 0.962 | S. cerevisiae deletion strains, locus YML124C, strain tub3, stronger effect = lower value 0.986 | S. cerevisiae deletion strains, locus YMR058W, strain fet3, stronger effect = lower value 0.957 | S. cerevisiae deletion strains, locus YMR078C, strain ctf18, stronger effect = lower value 0.979 | S. cerevisiae deletion strains, locus YMR125W, strain sto1, stronger effect = lower value 0.97 | S. cerevisiae deletion strains, locus YMR129W, stronger effect = lower value 0.97 | S. cerevisiae deletion strains, locus YMR205C, strain PFK2, stronger effect = lower value 0.955 | S. cerevisiae deletion strains, locus YMR223W, strain ubp8, stronger effect = lower value 0.987 | S. cerevisiae deletion strains, locus YMR231W, strain pep5, stronger effect = lower value 0.948 | S. cerevisiae deletion strains, locus YMR263W, strain SAP30, stronger effect = lower value 0.972 | S. cerevisiae deletion strains, locus YMR307W, strain GAS1, stronger effect = lower value 0.894 | S. cerevisiae deletion strains, locus YNL067W, strain RPL9B, stronger effect = lower value 0.981 | S. cerevisiae deletion strains, locus YNL071W, strain lat1, stronger effect = lower value 0.944 | S. cerevisiae deletion strains, locus YNL128W, strain TEP1, stronger effect = lower value 0.952 | S. cerevisiae deletion strains, locus YNL153C, strain GIM3, stronger effect = lower value 0.972 | S. cerevisiae deletion strains, locus YNL183C, strain NPR1, stronger effect = lower value 0.974 | S. cerevisiae deletion strains, locus YNL209W, strain ssb2, stronger effect = lower value 0.957 | S. cerevisiae deletion strains, locus YNL233W, strain BNI4, stronger effect = lower value 0.959 | S. cerevisiae deletion strains, locus YNL248C, strain rpa49, stronger effect = lower value 0.96 | S. cerevisiae deletion strains, locus YNL250W, strain rad50, stronger effect = lower value 0.98 | S. cerevisiae deletion strains, locus YNL271C, strain bni1, stronger effect = lower value 0.99 | S. cerevisiae deletion strains, locus YNL298W, strain CLA4, stronger effect = lower value 0.979 | S. cerevisiae deletion strains, locus YNL307C, strain MCK1, stronger effect = lower value 0.981 | S. cerevisiae deletion strains, locus YNL322C, strain KRE1 (second series), stronger effect = lower value 0.932 | S. cerevisiae deletion strains, locus YNL322C, strain KRE1, stronger effect = lower value 0.981 | S. cerevisiae deletion strains, locus YNR049C, strain mso1, stronger effect = lower value 0.954 | S. cerevisiae deletion strains, locus YNR052C, strain pop2, stronger effect = lower value 0.994 | S. cerevisiae deletion strains, locus YOL006C, strain TOP1, stronger effect = lower value 0.884 | S. cerevisiae deletion strains, locus YOL012C, strain htz1 1.3 | S. cerevisiae deletion strains, locus YOL147C, strain pex11, stronger effect = lower value 0.993 | S. cerevisiae deletion strains, locus YOR001W, strain rrp6, stronger effect = lower value 0.95 | S. cerevisiae deletion strains, locus YOR061W, strain CKA2, stronger effect = lower value 0.961 | S. cerevisiae deletion strains, locus YOR069W, strain VPS5, stronger effect = lower value 0.979 | S. cerevisiae deletion strains, locus YOR070C, strain gyp1, stronger effect = lower value 0.994 | S. cerevisiae deletion strains, locus YOR080W, strain dia2, stronger effect = lower value 0.959 | S. cerevisiae deletion strains, locus YOR083W, strain WHI5, stronger effect = lower value 0.991 | S. cerevisiae deletion strains, locus YOR106W, strain vam3, stronger effect = lower value 0.939 | S. cerevisiae deletion strains, locus YOR136W, strain idh2, stronger effect = lower value 0.977 | S. cerevisiae deletion strains, locus YOR144C, strain elg1, stronger effect = lower value 0.985 | S. cerevisiae deletion strains, locus YOR184W, strain ser1, stronger effect = lower value 0.976 | S. cerevisiae deletion strains, locus YOR231W, strain MKK1, stronger effect = lower value 1.03 | S. cerevisiae deletion strains, locus YOR265W, strain rbl2, stronger effect = lower value 0.94 | S. cerevisiae deletion strains, locus YOR270C, strain vph1, stronger effect = lower value 0.904 | S. cerevisiae deletion strains, locus YOR290C, strain snf2, stronger effect = lower value 0.928 | S. cerevisiae deletion strains, locus YOR316C, strain cot1, stronger effect = lower value 0.971 | S. cerevisiae deletion strains, locus YPL051W, strain arl3, stronger effect = lower value 0.963 | S. cerevisiae deletion strains, locus YPL055C, strain LGE1, stronger effect = lower value 0.948 | S. cerevisiae deletion strains, locus YPL078C, strain atp4, stronger effect = lower value 0.982 | S. cerevisiae deletion strains, locus YPL106C, strain sse1, stronger effect = lower value 0.957 | S. cerevisiae deletion strains, locus YPL240C, strain hsp82, stronger effect = lower value 0.95 | S. cerevisiae deletion strains, locus YPL241C, strain CIN2, stronger effect = lower value 0.982 | S. cerevisiae deletion strains, locus YPL256C, strain CLN2, stronger effect = lower value 1.03 | S. cerevisiae deletion strains, locus YPR119W, strain clb2, stronger effect = lower value 0.983 | S. cerevisiae deletion strains, locus YPR141C, strain kar3, stronger effect = lower value 0.951 | S. cerevisiae deletion strains, locus YPR163C, strain tif3, stronger effect = lower value 0.987 | S. cerevisiae deletion strains, locus YPR167C, strain met16, stronger effect = lower value 0.99 | S. cerevisiae deletion strains, strain wtn01, stronger effect = lower value 0.989 | S. cerevisiae strains, strain wild type, stronger effect = lower value 0.981

From PubChem BioAssay AID1159580 (chemical genetic matrix, 2015)
